In PubChem BioAssay AID1159580 (chemical genetic matrix, 2015):
The whole screen tested about 5,500 compounds, of which about 2,000 (36%) were called active. Inconclusive results (about 18%) are left out. Rule as the data show it: active = normalized growth mostly below about 0.91 (no sharp cut-off); inconclusive = no clear call, values can overlap the other calls; inactive = mostly above about 0.92. The list shows a part of the results.

Assay: chemical genetic growth profiling, strain panel (AID 1159580);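 also: tested at 20 µM; growth read once vehicle control cultures reached saturation at 30 °C; 1 = growth at the plate median or of vehicle wells; lower values mean less growth of the strain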
Conditions: growth OD

Measured: normalized growth

COc1ccc2c(c1)CCC1C2CCC2(C)C1C[C@@H](O)C2O (stereo not given in full)
active: S. cerevisiae deletion strains, locus YAL026C, strain drs2, stronger effect = lower value 0.83 | S. cerevisiae deletion strains, locus YDR392W, strain spt3, stronger effect = lower value 0.685 | S. cerevisiae deletion strains, locus YER155C, strain BEM2 (second series), stronger effect = lower value 0.715 | S. cerevisiae deletion strains, locus YGL253W, strain hxk2, stronger effect = lower value 0.903 | S. cerevisiae deletion strains, locus YJL164C, strain tpk1, stronger effect = lower value 0.907 | S. cerevisiae deletion strains, locus YLR262C, strain YPT6 (second series), stronger effect = lower value 0.755 | S. cerevisiae deletion strains, locus YLR320W, strain mms22, stronger effect = lower value 0.876 | S. cerevisiae deletion strains, locus YNL071W, strain lat1, stronger effect = lower value 0.833
inactive: S. cerevisiae deletion strains, locus YAL013W, strain DEP1, stronger effect = lower value 1 | S. cerevisiae deletion strains, locus YAL021C, strain ccr4, stronger effect = lower value 0.947 | S. cerevisiae deletion strains, locus YAL030W, strain snc1, stronger effect = lower value 1 | S. cerevisiae deletion strains, locus YBL061C, strain skt5, stronger effect = lower value 1 | S. cerevisiae deletion strains, locus YBR009C, strain hhf1, stronger effect = lower value 0.917 | S. cerevisiae deletion strains, locus YBR021W, strain FUR4, stronger effect = lower value 1.08 | S. cerevisiae deletion strains, locus YBR023C, strain chs3, stronger effect = lower value 0.988 | S. cerevisiae deletion strains, locus YBR171W, strain sec66, stronger effect = lower value 0.983 | S. cerevisiae deletion strains, locus YBR229C, strain ROT2, stronger effect = lower value 1.02 | S. cerevisiae deletion strains, locus YBR231C, strain swc5, stronger effect = lower value 1.01 | S. cerevisiae deletion strains, locus YBR279W, strain paf1, stronger effect = lower value 0.992 | S. cerevisiae deletion strains, locus YCL011C, strain gbp2, stronger effect = lower value 0.977 | S. cerevisiae deletion strains, locus YCL016C, strain dcc1, stronger effect = lower value 0.949 | S. cerevisiae deletion strains, locus YCL029C, strain bik1, stronger effect = lower value 0.993 | S. cerevisiae deletion strains, locus YCL061C, strain MRC1, stronger effect = lower value 0.985 | S. cerevisiae deletion strains, locus YCL069W, strain vba3, stronger effect = lower value 1 | S. cerevisiae deletion strains, locus YCR088W, strain abp1, stronger effect = lower value 0.998 | S. cerevisiae deletion strains, locus YDL005C, strain med2, stronger effect = lower value 1.01 | S. cerevisiae deletion strains, locus YDL035C, strain GPR1, stronger effect = lower value 0.962 | S. cerevisiae deletion strains, locus YDL040C, strain nat1, stronger effect = lower value 0.993 | S. cerevisiae deletion strains, locus YDL074C, strain BRE1, stronger effect = lower value 0.95 | S. cerevisiae deletion strains, locus YDL101C, strain DUN1, stronger effect = lower value 1.02 | S. cerevisiae deletion strains, locus YDL134C, strain PPH21, stronger effect = lower value 0.952 | S. cerevisiae deletion strains, locus YDL185W, strain tfp1, stronger effect = lower value 0.992 | S. cerevisiae deletion strains, locus YDL192W, strain arf1, stronger effect = lower value 0.997 | S. cerevisiae deletion strains, locus YDR001C, strain nth1, stronger effect = lower value 1.01 | S. cerevisiae deletion strains, locus YDR069C, strain doa4, stronger effect = lower value 0.992 | S. cerevisiae deletion strains, locus YDR101C, strain arx1, stronger effect = lower value 0.987 | S. cerevisiae deletion strains, locus YDR137W, strain rgp1, stronger effect = lower value 0.854 | S. cerevisiae deletion strains, locus YDR150W, strain NUM1, stronger effect = lower value 1.01 | S. cerevisiae deletion strains, locus YDR159W, strain sac3, stronger effect = lower value 0.966 | S. cerevisiae deletion strains, locus YDR162C, strain NBP2, stronger effect = lower value 0.978 | S. cerevisiae deletion strains, locus YDR195W, strain ref2 1.1 | S. cerevisiae deletion strains, locus YDR297W, strain sur2, stronger effect = lower value 1 | S. cerevisiae deletion strains, locus YDR318W, strain mcm21, stronger effect = lower value 0.991 | S. cerevisiae deletion strains, locus YDR334W, strain swr1, stronger effect = lower value 1 | S. cerevisiae deletion strains, locus YDR335W, strain msn5, stronger effect = lower value 0.997 | S. cerevisiae deletion strains, locus YDR388W, stronger effect = lower value 0.99 | S. cerevisiae deletion strains, locus YDR502C, strain sam2, stronger effect = lower value 0.997 | S. cerevisiae deletion strains, locus YEL003W, strain gim4, stronger effect = lower value 0.992 | S. cerevisiae deletion strains, locus YEL037C, strain rad23, stronger effect = lower value 1 | S. cerevisiae deletion strains, locus YEL061C, strain CIN8 (second series), stronger effect = lower value 1.01 | S. cerevisiae deletion strains, locus YEL061C, strain CIN8, stronger effect = lower value 1.01 | S. cerevisiae deletion strains, locus YER015W, strain faa2, stronger effect = lower value 0.996 | S. cerevisiae deletion strains, locus YER016W, strain bim1, stronger effect = lower value 0.979 | S. cerevisiae deletion strains, locus YER110C, stronger effect = lower value 0.983 | S. cerevisiae deletion strains, locus YER111C, strain swi4, stronger effect = lower value 0.984 | S. cerevisiae deletion strains, locus YER155C, strain BEM2, stronger effect = lower value 1.02 | S. cerevisiae deletion strains, locus YER167W, strain BCK2, stronger effect = lower value 0.999 | S. cerevisiae deletion strains, locus YFR010W, strain ubp6, stronger effect = lower value 1 | S. cerevisiae deletion strains, locus YGL078C, strain dbp3, stronger effect = lower value 0.997 | S. cerevisiae deletion strains, locus YGL086W, strain mad1, stronger effect = lower value 0.991 | S. cerevisiae deletion strains, locus YGL167C, strain pmr1, stronger effect = lower value 1 | S. cerevisiae deletion strains, locus YGL173C, strain kem1, stronger effect = lower value 0.949 | S. cerevisiae deletion strains, locus YGL227W, strain vid30, stronger effect = lower value 1 | S. cerevisiae deletion strains, locus YGL240W, strain doc1, stronger effect = lower value 0.944 | S. cerevisiae deletion strains, locus YGL248W, strain PDE1, stronger effect = lower value 1 | S. cerevisiae deletion strains, locus YGR135W, strain pre9, stronger effect = lower value 0.961 | S. cerevisiae deletion strains, locus YGR252W, strain gcn5, stronger effect = lower value 0.774 | S. cerevisiae deletion strains, locus YHR013C, strain ard1, stronger effect = lower value 0.906 | S. cerevisiae deletion strains, locus YHR027C, strain rpn1, stronger effect = lower value 1.01 | S. cerevisiae deletion strains, locus YHR030C, strain SLT2, stronger effect = lower value 1.01 | S. cerevisiae deletion strains, locus YHR079C, strain IRE1 (second series), stronger effect = lower value 0.992 | S. cerevisiae deletion strains, locus YHR094C, strain hxt1, stronger effect = lower value 0.992 | S. cerevisiae deletion strains, locus YHR129C, strain ARP1, stronger effect = lower value 1.01 | S. cerevisiae deletion strains, locus YHR142W, strain chs7, stronger effect = lower value 0.925 | S. cerevisiae deletion strains, locus YHR200W, strain rpn10, stronger effect = lower value 0.993 | S. cerevisiae deletion strains, locus YIL066C, strain RNR3, stronger effect = lower value 0.98 | S. cerevisiae deletion strains, locus YIL073C, strain SPO22, stronger effect = lower value 0.91 | S. cerevisiae deletion strains, locus YIL125W, strain kgd1, stronger effect = lower value 1 | S. cerevisiae deletion strains, locus YIR030C, strain dcg1, stronger effect = lower value 0.991 | S. cerevisiae deletion strains, locus YJL092W, strain hpr5, stronger effect = lower value 0.998 | S. cerevisiae deletion strains, locus YJL095W, strain BCK1 (second series), stronger effect = lower value 0.981 | S. cerevisiae deletion strains, locus YJL095W, strain BCK1, stronger effect = lower value 0.944 | S. cerevisiae deletion strains, locus YJL115W, strain asf1, stronger effect = lower value 0.995 | S. cerevisiae deletion strains, locus YJL129C, strain trk1, stronger effect = lower value 0.915 | S. cerevisiae deletion strains, locus YJL134W, strain LCB3, stronger effect = lower value 1.02 | S. cerevisiae deletion strains, locus YJL154C, strain vps35, stronger effect = lower value 1.02 | S. cerevisiae deletion strains, locus YJL168C, strain set2, stronger effect = lower value 0.994 | S. cerevisiae deletion strains, locus YJL187C, strain SWE1 (second series), stronger effect = lower value 1 | S. cerevisiae deletion strains, locus YJL187C, strain SWE1, stronger effect = lower value 0.991 | S. cerevisiae deletion strains, locus YJR043C, strain POL32, stronger effect = lower value 0.999 | S. cerevisiae deletion strains, locus YJR075W, strain HOC1, stronger effect = lower value 0.982 | S. cerevisiae deletion strains, locus YKL009W, strain mrt4, stronger effect = lower value 0.948 | S. cerevisiae deletion strains, locus YKL068W, stronger effect = lower value 1 | S. cerevisiae deletion strains, locus YKL085W, strain MDH1 (second series), stronger effect = lower value 0.997 | S. cerevisiae deletion strains, locus YKL085W, strain MDH1, stronger effect = lower value 0.997 | S. cerevisiae deletion strains, locus YKL160W, strain elf1, stronger effect = lower value 0.958 | S. cerevisiae deletion strains, locus YKL190W, strain CNB1, stronger effect = lower value 1.01 | S. cerevisiae deletion strains, locus YKR001C, strain vps1, stronger effect = lower value 0.956 | S. cerevisiae deletion strains, locus YKR026C, strain gcn3, stronger effect = lower value 0.994 | S. cerevisiae deletion strains, locus YKR091W, strain srl3, stronger effect = lower value 0.997 | S. cerevisiae deletion strains, locus YLL001W, strain dnm1, stronger effect = lower value 0.966 | S. cerevisiae deletion strains, locus YLL026W, stronger effect = lower value 0.974 | S. cerevisiae deletion strains, locus YLL041C, strain sdh2, stronger effect = lower value 0.982 | S. cerevisiae deletion strains, locus YLR027C, strain aat2, stronger effect = lower value 0.974 | S. cerevisiae deletion strains, locus YLR039C, strain RIC1, stronger effect = lower value 0.947 | S. cerevisiae deletion strains, locus YLR058C, strain SHM2, stronger effect = lower value 1 | S. cerevisiae deletion strains, locus YLR102C, strain apc9, stronger effect = lower value 0.99 | S. cerevisiae deletion strains, locus YLR221C, strain rsa3, stronger effect = lower value 0.929 | S. cerevisiae deletion strains, locus YLR258W, strain gsy2, stronger effect = lower value 0.965 | S. cerevisiae deletion strains, locus YLR262C, strain YPT6, stronger effect = lower value 0.943 | S. cerevisiae deletion strains, locus YLR268W, strain sec22, stronger effect = lower value 0.973 | S. cerevisiae deletion strains, locus YLR330W, strain CHS5, stronger effect = lower value 1.01 | S. cerevisiae deletion strains, locus YLR342W, strain FKS1 (second series), stronger effect = lower value 0.912 | S. cerevisiae deletion strains, locus YLR342W, strain FKS1, stronger effect = lower value 0.947 | S. cerevisiae deletion strains, locus YLR357W, strain rsc2, stronger effect = lower value 0.987 | S. cerevisiae deletion strains, locus YLR370C, strain arc18, stronger effect = lower value 1 | S. cerevisiae deletion strains, locus YLR371W, strain rom2, stronger effect = lower value 0.985 | S. cerevisiae deletion strains, locus YLR384C, strain iki3, stronger effect = lower value 1.01 | S. cerevisiae deletion strains, locus YLR418C, strain cdc73, stronger effect = lower value 0.894 | S. cerevisiae deletion strains, locus YML016C, strain PPZ1, stronger effect = lower value 1.01 | S. cerevisiae deletion strains, locus YML032C, strain rad52, stronger effect = lower value 0.972 | S. cerevisiae deletion strains, locus YML120C, strain ndi1, stronger effect = lower value 0.998 | S. cerevisiae deletion strains, locus YML124C, strain tub3, stronger effect = lower value 0.998 | S. cerevisiae deletion strains, locus YMR058W, strain fet3, stronger effect = lower value 0.968 | S. cerevisiae deletion strains, locus YMR078C, strain ctf18, stronger effect = lower value 0.992 | S. cerevisiae deletion strains, locus YMR125W, strain sto1, stronger effect = lower value 1.01 | S. cerevisiae deletion strains, locus YMR129W, stronger effect = lower value 1.01 | S. cerevisiae deletion strains, locus YMR205C, strain PFK2, stronger effect = lower value 0.964 | S. cerevisiae deletion strains, locus YMR223W, strain ubp8, stronger effect = lower value 0.965 | S. cerevisiae deletion strains, locus YMR231W, strain pep5, stronger effect = lower value 0.998 | S. cerevisiae deletion strains, locus YMR307W, strain GAS1, stronger effect = lower value 0.782 | S. cerevisiae deletion strains, locus YNL067W, strain RPL9B, stronger effect = lower value 0.979 | S. cerevisiae deletion strains, locus YNL128W, strain TEP1, stronger effect = lower value 0.992 | S. cerevisiae deletion strains, locus YNL209W, strain ssb2, stronger effect = lower value 1 | S. cerevisiae deletion strains, locus YNL233W, strain BNI4, stronger effect = lower value 0.989 | S. cerevisiae deletion strains, locus YNL248C, strain rpa49, stronger effect = lower value 0.979 | S. cerevisiae deletion strains, locus YNL250W, strain rad50, stronger effect = lower value 0.983 | S. cerevisiae deletion strains, locus YNL271C, strain bni1, stronger effect = lower value 0.983 | S. cerevisiae deletion strains, locus YNL298W, strain CLA4, stronger effect = lower value 0.966 | S. cerevisiae deletion strains, locus YNL307C, strain MCK1, stronger effect = lower value 0.967 | S. cerevisiae deletion strains, locus YNL322C, strain KRE1 (second series), stronger effect = lower value 1.01 | S. cerevisiae deletion strains, locus YNR049C, strain mso1, stronger effect = lower value 1.01 | S. cerevisiae deletion strains, locus YNR052C, strain pop2, stronger effect = lower value 0.987 | S. cerevisiae deletion strains, locus YOL006C, strain TOP1, stronger effect = lower value 0.902 | S. cerevisiae deletion strains, locus YOL012C, strain htz1 0.926 | S. cerevisiae deletion strains, locus YOL147C, strain pex11, stronger effect = lower value 1 | S. cerevisiae deletion strains, locus YOR001W, strain rrp6, stronger effect = lower value 0.986 | S. cerevisiae deletion strains, locus YOR061W, strain CKA2, stronger effect = lower value 1.01 | S. cerevisiae deletion strains, locus YOR069W, strain VPS5, stronger effect = lower value 1.01 | S. cerevisiae deletion strains, locus YOR070C, strain gyp1, stronger effect = lower value 0.998 | S. cerevisiae deletion strains, locus YOR080W, strain dia2, stronger effect = lower value 1 | S. cerevisiae deletion strains, locus YOR083W, strain WHI5, stronger effect = lower value 0.914 | S. cerevisiae deletion strains, locus YOR106W, strain vam3, stronger effect = lower value 0.916 | S. cerevisiae deletion strains, locus YOR136W, strain idh2, stronger effect = lower value 0.997 | S. cerevisiae deletion strains, locus YOR144C, strain elg1, stronger effect = lower value 0.995 | S. cerevisiae deletion strains, locus YOR184W, strain ser1, stronger effect = lower value 0.945 | S. cerevisiae deletion strains, locus YOR265W, strain rbl2, stronger effect = lower value 0.999 | S. cerevisiae deletion strains, locus YOR270C, strain vph1, stronger effect = lower value 1.11 | S. cerevisiae deletion strains, locus YOR290C, strain snf2, stronger effect = lower value 0.94 | S. cerevisiae deletion strains, locus YOR316C, strain cot1, stronger effect = lower value 0.991 | S. cerevisiae deletion strains, locus YPL051W, strain arl3, stronger effect = lower value 0.941 | S. cerevisiae deletion strains, locus YPL078C, strain atp4, stronger effect = lower value 0.929 | S. cerevisiae deletion strains, locus YPL106C, strain sse1, stronger effect = lower value 1.03 | S. cerevisiae deletion strains, locus YPL240C, strain hsp82, stronger effect = lower value 1.01 | S. cerevisiae deletion strains, locus YPR119W, strain clb2, stronger effect = lower value 0.991 | S. cerevisiae deletion strains, locus YPR141C, strain kar3, stronger effect = lower value 0.993 | S. cerevisiae deletion strains, locus YPR163C, strain tif3, stronger effect = lower value 0.985 | S. cerevisiae deletion strains, locus YPR167C, strain met16, stronger effect = lower value 0.991 | S. cerevisiae deletion strains, strain wtn01, stronger effect = lower value 0.978 | S. cerevisiae strains, strain wild type, stronger effect = lower value 1.01
